FLuc inh-1 – Firefly luciferase inhibition profiling of diverse chemical library using quantitative high-throughput screening; Potency, µM (highest dose often 115 µM), actives largely listed as inhibitors; 76,000 compounds, 2.5% hits; purified P. pyralis luciferase, luminescence, biochemical; Luciferin 4-monooxygenase (Photinus pyralis), P08659; further: on the % scale 0 is the no-effect control and ±100 the full control effect; nearly all actives have a fitted effect of over 65% in size
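Purified 10nM P. pyralis luciferase with 10uM D-luciferin and 10uM ATP in 50mM Tris acetate pH 7.5, 10mM Mg acetate, 0.01% Tween-20, 0.05% BSA. qHTS titration; luminescence read by CCD imager.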
HEK cytotox – Cytotoxic Profiling in HEK 293 Cell Line of Diverse Libraries Using Quantitative High-Throughput Screening | HEK 293 viability, ATP luminescence (CellTiter-Glo), 48-72 h | Potency, µM (top dose mostly 115 µM), without a hit: at the highest dose activity change, negative = cytotoxicity, most hits filed as inhibitors | 94,000 compounds, 6.6% hits; further: on the % scale 0 is the no-effect control and ±100 the full control effect; nearly all actives have a fitted effect of over 60% in size
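ATP-coupled CellTiter-Glo luminescence served as viability read-out, recorded 10 min after reagent addition at room temperature. HEK 293 cells, 250 cells/well, had been incubated with pintool-transferred compound for 48 or 72 hr at 37 degree Celsius.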
NIH3T3 tox – Cytotoxic Profiling in NIH 3T3 Cell Line of Diverse Libraries Using Quantitative High-Throughput Screening; NIH 3T3 viability, CellTiter-Glo ATP luminescence, 48-72 h; Potency, µM (titrated, usually from 96.7 µM), without a hit: at the top dose activity change, negative = cytotoxicity, usual class: inhibitors; 94,000 compounds, 4.3% hits; further: on the % scale 0 is the no-effect control and ±100 the full control effect; nearly all actives have a fitted effect of over 55% in size
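NIH 3T3 cells at 400 cells/well received 23 nL of compound by pintool and were incubated 48 or 72 h at 37 °C. Viability was read as ATP-coupled CellTiter-Glo luminescence.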
NPR1 antag – Natriuretic polypeptide receptor (hNpr1) antagonism - Primary qHTS. 76,000 compounds, 1.6% hits. AID 1347048, 2019. HEK293 hNpr1 GloSensor cGMP, ANP-stimulated luminescence. Potency, µM (highest dose often 46.3 µM), for the others: at the top dose activity change, negative = inhibition, actives largely listed as inhibitors; calls by dose curve; further: on the % scale 0 is the no-effect control and ±100 the full control effect; nearly all actives have a fitted effect of over 60% in size
Target sequence (P16066 whole entry, looked up): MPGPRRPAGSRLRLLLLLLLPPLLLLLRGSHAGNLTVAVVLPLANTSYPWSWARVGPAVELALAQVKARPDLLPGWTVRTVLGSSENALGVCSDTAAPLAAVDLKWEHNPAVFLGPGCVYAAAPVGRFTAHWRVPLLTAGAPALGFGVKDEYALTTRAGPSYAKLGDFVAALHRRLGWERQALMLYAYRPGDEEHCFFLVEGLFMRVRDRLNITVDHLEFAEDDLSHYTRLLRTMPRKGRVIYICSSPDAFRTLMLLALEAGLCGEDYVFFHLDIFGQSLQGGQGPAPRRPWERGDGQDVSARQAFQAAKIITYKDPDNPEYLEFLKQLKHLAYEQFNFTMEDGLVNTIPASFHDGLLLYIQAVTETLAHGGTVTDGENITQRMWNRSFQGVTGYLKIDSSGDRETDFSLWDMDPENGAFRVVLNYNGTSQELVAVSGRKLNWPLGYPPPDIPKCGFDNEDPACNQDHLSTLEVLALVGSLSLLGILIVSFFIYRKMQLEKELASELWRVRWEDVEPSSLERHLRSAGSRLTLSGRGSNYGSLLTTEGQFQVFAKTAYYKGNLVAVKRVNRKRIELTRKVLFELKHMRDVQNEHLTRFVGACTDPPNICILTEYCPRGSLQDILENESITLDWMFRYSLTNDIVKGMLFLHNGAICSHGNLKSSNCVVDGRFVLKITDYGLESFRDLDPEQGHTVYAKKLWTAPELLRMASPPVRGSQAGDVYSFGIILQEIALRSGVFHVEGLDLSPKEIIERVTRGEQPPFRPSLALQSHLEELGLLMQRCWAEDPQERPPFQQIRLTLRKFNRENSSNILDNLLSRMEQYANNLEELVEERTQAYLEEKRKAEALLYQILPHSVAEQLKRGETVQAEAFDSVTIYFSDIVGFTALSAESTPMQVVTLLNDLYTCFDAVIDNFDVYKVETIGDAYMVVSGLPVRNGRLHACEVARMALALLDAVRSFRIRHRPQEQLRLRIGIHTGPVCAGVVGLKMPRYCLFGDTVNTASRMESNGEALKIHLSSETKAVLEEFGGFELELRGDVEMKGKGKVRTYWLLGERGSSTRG
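HEK293 cells stably expressing human Npr1 and cGMP GloSensor pGS-40F, loaded 2 h with 2% GloSensor reagent, given compound 30 min at room temperature. Luminescence read before and 20 min after 0.1 nM hNppA.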
FLuc SDR -ATP – Firefly luciferase (FLuc-C-HiBiT) SDR gain of signal screen - without ATP. shares compounds with FLuc inh-1. Purified FLuc-C-HiBiT, Nano-Glo HiBiT luminescence, no ATP. Potency, µM (series often up to 32.7 µM), inactives show at the top dose activation (signal gain), usual class: activators. 1,300 compounds, 7.8% hits. AID 1963318, 2024; further: nearly all actives have a fitted effect of over 55% in size
FLuc SDR ATP – Firefly luciferase (FLuc-C-HiBiT) SDR gain of signal screen - plus ATP. shares compounds with FLuc inh-1. purified FLuc-C-HiBiT + ATP, HiBiT complementation luminescence. 1,300 compounds, 8.7% hits. AID 1963319, 2024. Potency, µM (top dose mostly 32.7 µM), inactives show top-dose activation (gain of signal), actives largely listed as activators;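 further: signal reports ligand binding via conformational change of the enzyme rather than luciferase catalysis; % of control where 0% means no effect; nearly all actives have a fitted effect of over 55% in size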
FLuc inh-2 – Firefly luciferase (FLuc-C-HiBiT) enzymatic inhibition screen - Functional assay | shares compounds with FLuc inh-1 | purified FLuc-C-HiBiT enzyme, luciferin luminescence | Potency, µM (doses to about 32.7 µM), for the others: top-dose activity change, negative = inhibition, usual class: inhibitors | 1,300 compounds, 42% hits; further: on the % scale 0 is the no-effect control and ±100 the full control effect; nearly all actives have a fitted effect of over 70% in size
* marks the source's active call; other numbers are inactive results; i = inactive; ? = inconclusive; nt = not tested or not shown; [ ] = remark or other dose. Only some compounds are listed: those with a hit (about 11% of all), similar ones and a draw of the others. Unless noted, the call rests on the fitted dose curve; in most records, active means well fitted curve in the direction sought with a large enough effect; inconclusive means small, poorly fitted or top-dose-only effect, or another doubt; inactive means no such curve, though single readings can be large; an effect the other way counts as inactive or inconclusive. Potency means the concentration at half of the fitted maximal effect.

SMILES | FLuc inh-1 | HEK cytotox | NIH3T3 tox | NPR1 antag | FLuc SDR -ATP | FLuc SDR ATP | FLuc inh-2
Cc1nc(CN2C(=O)OC3(CCN(CCc4ccccc4)CC3)C2(C)c2ccccc2)cs1 (centres undefined) | i | ? | -22% | -10% | nt | nt | nt
N#Cc1cccc(OCc2nnc(C(=O)N3CCC[C@@H]3c3nc4ccccc4[nH]3)n2-c2ccccc2)c1 | i | -13% | ? | -17% | nt | nt | nt
C[C@@H]1C(=O)O[C@H]2[C@H]1CC[C@@]1(C)Cc3sc(NCCc4ccccn4)nc3[C@@H](C)[C@H]21 | 4.5µM* | 35µM* | ? | ? | ? | 17%[49.3 µM] | 16µM*
O=C(O)CCC1CCN(c2cc(NC3CC3)ncn2)CC1 | 5µM* | 5% | -12% | 0% | 16% | 3.9µM* | 3.1µM*
CN1c2cc(C(=O)Nc3ccc(C(N)=O)cc3)ccc2C(=O)N2CCCCCC21 (centres undefined) | i | ? | ? | 0% | nt | nt | nt
CCC(=O)NCCC1CCN(C(=O)Nc2ccccc2F)CC1 | i | 0% | 0% | -1% | nt | nt | nt
CC(=O)Nc1ccc(C2(C(=O)NCc3ccc(N(C)C)cc3)CCCCC2)cc1 | i | -11% | -9% | 7% | nt | nt | nt
CCCCCC(=O)N1CC(=O)N(Cc2ccc(C)cc2)CC(O)C1 (centres undefined) | nt | -4% | ? | nt | nt | nt | nt
COc1ccc(-n2nc(C3CCN(C(=O)C(C)(C)C)CC3)[nH]c2=O)cc1 | i | 2% | ? | 4% | nt | nt | nt
COc1cccc(CN2CCc3nc(Nc4ccc5c(c4)OCCO5)ncc3C2)c1 | nt | nt | nt | nt | 17% | 13% | ?
CCCn1ncc(-c2nc(-c3ccncc3)no2)c1C | 2.5µM* | 35µM* | ? | ? | ? | ? | 8.8µM*
Fc1ccc(-c2cn3cc(Cc4ccccc4)sc3n2)cc1 | nt | nt | nt | nt | ? | ? | 0.28µM*
CC(C)CCN1CCC(Cc2ccc(C(=O)NC3CC3)cc2)CC1 | i | ? | ? | -3% | nt | nt | nt
COc1ccc(-c2nc(C)c(CCNC(=O)c3c(F)cccc3F)s2)cc1 | nt | nt | nt | nt | 17% | 15% | -20%
COc1ccnc(-c2nnc3ccc(N4CCN(C(=O)c5ccco5)CC4)nn23)c1 | i | 0%[172 µM] | ? | 3%[70.6 µM] | nt | nt | nt
COc1ccc(OC)c(-c2nc3c(C)cccc3cc2CN2CCCC(O)C2)c1 (centres undefined) | i | ? | -7% | 4% | nt | nt | nt
COc1ccccc1N1CCCc2ncc(C(=O)Nc3cccc(C(F)(F)F)c3)cc21 | i | ? | ? | -19%[70.6 µM] | nt | nt | nt
CCOc1ccc(C(=O)Nc2ccc(-c3nc4ccccc4s3)cc2)cc1[N+](=O)[O-] | nt | nt | nt | nt | 13% | 9% | 0%
COc1ccc(-c2nc3ccccc3s2)cc1NC(=O)c1ccccc1F | nt | nt | nt | nt | 15% | 7% | -16%
CCN1CCN(c2ccc(-c3cccc(N)c3)nn2)CC1 | 14µM* | ? | ? | ? | 23% | ? | 9.9µM*
CNC(=O)c1cccc(-c2cnc(NC(=O)c3ccncc3)c3c2CCO3)c1 | 13µM* | -15%[172 µM] | ? | -15%[70.6 µM] | 23%[49.3 µM] | ? | ?
COC(=O)N1CCc2nc(C(C)C)nc(-c3ccc(OC)cc3)c2CC1 | i | ? | -2% | 0% | nt | nt | nt
CC(=O)NC1(C)CCN(Cc2cccc(-c3ccc4ccccc4c3)c2)C1 (centres undefined) | 1.8µM* | 35µM* | 28µM* | ? | 12%[49.3 µM] | ? | 11µM*
Cc1ccc(-n2ncc3c(N4CCCCC4)ncnc32)cc1 | nt | nt | nt | nt | 1.8µM* | 1.1µM* | 0.2µM*
COc1ccc(-n2nc(C)c([C@@H]3C=C[C@@H](NC(=O)Nc4cccc(C#N)c4)C3)c2C)cc1 | 7.9µM* | 89µM* | ? | ? | 13%[49.3 µM] | 11%[49.3 µM] | ?
SMILES | FLuc inh-1 | HEK cytotox | NIH3T3 tox | NPR1 antag | FLuc SDR -ATP | FLuc SDR ATP | FLuc inh-2
Cc1ccccc1-c1cccc(COc2cnc3c(ccn3CC(=O)O)c2)c1 | nt | nt | nt | nt | 9%[49.3 µM] | 6%[49.3 µM] | ?
Cc1ccc(C(=O)Nc2cccc3cccnc23)cc1Cl | nt | nt | nt | nt | 9% | 8% | -14%
COc1ccc(-c2nc3ccccc3s2)cc1NC(=O)c1cc2ccccc2o1 | nt | nt | nt | nt | 7% | 7% | -4%
Cc1ccc2nc(-c3ccc(NC(=O)Cc4ccccc4)cc3)sc2c1 | nt | nt | nt | nt | 13% | 14% | ?
O=c1[nH]nc2n1CCCCC2 | i | -10% | -12% | 11% | 13% | 11% | -3%
O=C(NCC1CC1)C1CCCN1Cc1ccc(-c2cncnc2)cc1 (centres undefined) | nt | i | -5% | nt | nt | nt | nt
CCN1C(=O)C2CC3(CCN(Cc4ccc5[nH]ccc5c4)CC3)CN2C1=O (centres undefined) | i | -2% | -2% | 4% | nt | nt | nt
Fc1ccccc1Cc1cn2cc(-c3ccc(Cl)cc3)nc2s1 | nt | nt | nt | nt | 20% | ? | 1.6µM*
Cc1ccc(NC(=O)/C=C/c2ccccc2Cl)cc1Cl | nt | nt | nt | nt | 13% | 11% | ?
CCOc1ccc(NC(=O)CC2CCCN(c3cnn(CC4CC4)c(=O)c3)C2)cc1 (centres undefined) | i | ? | -29% | 16% | nt | nt | nt
COc1cccc(C(=O)N2CCCC(C(=O)N3CCC(N4CCOC4=O)CC3)C2)c1 (centres undefined) | nt | i | -7% | nt | nt | nt | nt
Cc1cccc(NC(=O)c2ccc(-c3ccccc3)s2)c1 | nt | nt | nt | nt | 25% | 17% | 2.8µM*
